Shown are actives, neighbours in structure and some others; about 8.3% of the full set was active somewhere.
HCV inhibitor – qHTS Assay for Inhibitors of Hepatitis C Virus (HCV); Huh7.5.1 HCVcc-Cre infection, luciferase reporter, 44 h; Potency, µM (series often up to 41.8 µM), for inactives: top-dose activity change, negative = inhibition, usual class: inhibitors; hit rate 3.4% among 340,000; AID 651820, 2012; also: potency is read from the fitted curve at half-maximal effect
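Whole-lifecycle infectious HCVcc-Cre system; cells 1,000/well, compound then virus (~0.5 moi) added 4 h after plating, 44 h culture. Luciferase read 15 sec following 15 min substrate incubation, room temp.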
HCMV inh – qHTS Assay for inhibitors of the human cytomegalovirus (HCMV); HFF cells, HCMV-luciferase reporter, 72 h; hits give low values; activity change, negative = inhibition, % at 57.5 µM; hit rate 4.5% among 410,000; in the data active = activity change below about -60%; inconclusive = no clear call, values can overlap the other calls; inactive = above about -39%
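Human foreskin fibroblasts infected with luciferase-reporter HCMV at MOI 1 PFU/cell, compounds at two doses. Luciferase measured 72 h post infection; normalized to buffer-only basal and Salinomycin (10uM) controls.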
FMDV antiviral – High Throughput Screening for Foot and Mouth Disease Virus Antivirals. AID 1159524, 2015. hit rate 1.2% among 410,000. FMDV antiviral cell-based qHTS. Potency, µM (doses to about 57.9 µM), inactives show top-dose activity change, negative = inhibition, actives largely listed as inhibitors; calls by dose curve; tested in HEK293T cells; also: read-out not given here; potency is read from the fitted curve at half-maximal effect; nearly all actives have a fitted effect of over 45% in size
MARV entry inh – qHTS for inhibitors of binding or entry into cells for Marburg Virus | Marburg virus pseudotyped entry inhibition, cell reporter | Potency, µM (highest dose often 37.8 µM), for the others: at the highest dose activity change, negative = inhibition, hits mostly inhibitors | hit rate 1.8% among 300,000; calls by dose curve; tested in HEK293 cells; also: potency is read from the fitted curve at half-maximal effect
Lassa entry inh – qHTS for Inhibitors of binding or entry into cells for Lassa Virus. Lassa virus pseudotype entry inhibition, cell reporter. Potency, µM (highest dose often 37.9 µM), inactives show at the top dose activity change, negative = inhibition, hits mostly inhibitors. hit rate 1.2% among 300,000; calls by dose curve; tested in HEK293 cells; also: potency is read from the fitted curve at half-maximal effect; nearly all actives have a fitted effect of over 50% in size
Giardia FBPA inh – qHTS Assay for Inhibitors of Fructose-1,6-bisphosphate Aldolase from Giardia Lamblia; A8B2U2; purified Giardia FBPA; Potency, µM (titrated, usually from 59.6 µM), for the others: top-dose activity, negative = inhibition, usual class: inhibitors; hit rate 0.71% among 290,000; also: potency is read from the fitted curve at half-maximal effect; nearly all actives have a fitted effect of over 55% in size
Target sequence (A8B2U2 whole entry, looked up): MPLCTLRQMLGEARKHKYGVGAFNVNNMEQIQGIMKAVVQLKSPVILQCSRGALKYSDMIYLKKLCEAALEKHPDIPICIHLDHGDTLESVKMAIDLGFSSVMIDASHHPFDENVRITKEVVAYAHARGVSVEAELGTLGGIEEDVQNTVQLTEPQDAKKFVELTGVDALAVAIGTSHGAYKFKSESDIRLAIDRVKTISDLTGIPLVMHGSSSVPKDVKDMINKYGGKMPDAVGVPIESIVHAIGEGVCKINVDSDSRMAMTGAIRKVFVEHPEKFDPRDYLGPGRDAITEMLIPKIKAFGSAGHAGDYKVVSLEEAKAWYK
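Giardia FBPA (40 nM reagent) was preincubated 10 min at RT with compound (up to 57.5 uM final), then substrate plus GAPDH/TPI/NAD/arsenate coupling system with diaphorase/resazurin was added; resorufin fluorescence (525/598 nm) was read after 20 min.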
Active calls of the source: *; [ ] = remark or other dose. Unless noted, calls follow the shape of the dose curve; as a rule, active = well fitted curve in the direction sought with a large enough effect; inconclusive = small, poorly fitted or top-dose-only effect, or another doubt; inactive = no such curve, though single readings can be large; an effect the other way counts as inactive or inconclusive. % is scaled to controls: 0 for no effect and ±100 for the full control effect.

How did CCCn1c(=N)n(CC(=O)c2cccs2)c2ccccc21 do in these assays?
HCV inhibitor: -13.2%; HCMV inh: -30.5; FMDV antiviral: -14.8%; MARV entry inh: inconclusive; Lassa entry inh: 12.4%; Giardia FBPA inh: -3.8%

How did CCCC[C@@H](C=O)NC(=O)[C@H](CC(C)C)NC(=O)[C@H](CC(C)C)NC(C)=O do in these assays?
FMDV antiviral: -14.2%; Giardia FBPA inh: 5.6%

What do the screens show for `Cc1ccc(NC(=O)CSc2nnc3nc(C)cc(C)n23)cc1`?
HCMV inh: -13.5; FMDV antiviral: -6.1%; MARV entry inh: -7.9%[46.1 µM]; Lassa entry inh: 0.0%[46.1 µM]

Results for COc1cc(/C=N/NC(=O)c2c(C)nc3ccc(Cl)cn23)cc(OC)c1OC ?
HCV inhibitor: inconclusive; HCMV inh: 28.7; FMDV antiviral: -4.8%; MARV entry inh: 4.47µM*; Lassa entry inh: -9.2%[46.1 µM]; Giardia FBPA inh: -13.9%

Results for COc1ccc(/C=C2/Sc3ccc(C(=O)NCCCN4CCOCC4)cc3NC2=O)cc1OC ?
HCV inhibitor: 7.94µM*; HCMV inh: 97.6; FMDV antiviral: -26.7%; MARV entry inh: inconclusive; Lassa entry inh: -9.2%; Giardia FBPA inh: 1.7%

Results for O=S(=O)(c1ccc(Br)cc1)c1nnn2c1nc(Nc1cccc(C(F)(F)F)c1)c1sccc12 ?
HCMV inh: 1.4; FMDV antiviral: -12.0%; Lassa entry inh: -17.9%[46.1 µM]

What do the screens show for `Cc1nn(C(=O)c2ccccc2)c(C)c1S(=O)(=O)N1CCOCC1`?
HCMV inh: 11.1; FMDV antiviral: 8.8%; Lassa entry inh: -14.7%[46.1 µM]

What do the screens show for `Cc1cccc(OCC(=O)NNC(=O)c2cccs2)c1`?
HCV inhibitor: 11.1%; HCMV inh: -37.9; FMDV antiviral: -8.1%; MARV entry inh: 7.2%[46.1 µM]; Lassa entry inh: -15.0%; Giardia FBPA inh: 1.2%

How did Cc1ccc(S(=O)(=O)Nc2ccc3c(c2)C(=O)N([C@H](C)CO)C[C@H](C)[C@@H](CN(C)C(=O)Nc2ccc(C(F)(F)F)cc2)O3)cc1 do in these assays?
HCV inhibitor: 12.6µM*; HCMV inh: 10.5; FMDV antiviral: -12.9%

Results for Cc1cc(C)cc(NS(=O)(=O)c2ccc3c(c2)c(=O)n(C)c(=O)n3C)c1 ?
HCV inhibitor: 6.31µM*; HCMV inh: inconclusive; MARV entry inh: inconclusive; Lassa entry inh: inconclusive; Giardia FBPA inh: 0.2%

How did CC(=O)c1c(C)oc2c1cc(NS(=O)(=O)c1ccc(Cl)c(C)c1)c1ccccc12 do in these assays?
HCMV inh: 26.8; FMDV antiviral: -14.5%; MARV entry inh: inconclusive; Lassa entry inh: inconclusive

Results for CNC[C@@H]1OCc2ccccc2-c2c(n(C)c3ccccc23)C(=O)N([C@@H](C)CO)C[C@@H]1C ?
HCMV inh: -11.1

How did O=C1C(=O)c2cccnc2-c2ncccc21 do in these assays?
HCMV inh: -99.1*; FMDV antiviral: 3.98µM*

How did Oc1cc(NCCN2CCOCC2)cc2cccnc12 do in these assays?
HCMV inh: -87.4*; FMDV antiviral: inconclusive

Results for COc1ccc2nc(NC(=O)c3cccc(OCc4c(C)noc4C)c3)sc2c1 ?
HCV inhibitor: 0.355µM*; HCMV inh: 8.2; FMDV antiviral: -26.4%; MARV entry inh: inconclusive; Lassa entry inh: inconclusive; Giardia FBPA inh: 7.1%

What do the screens show for `Cc1cc(C)cc(OCC(=O)Nc2nc3c(s2)CC(C(C)(C)C)CC3)c1` (centres undefined)?
HCMV inh: -3.4; FMDV antiviral: -26.0%; MARV entry inh: -4.9%[46.1 µM]; Lassa entry inh: inconclusive

Results for N/C(=N\OC(=O)c1ccc(Cl)cc1Cl)c1ccccn1 ?
HCV inhibitor: 6.6%; HCMV inh: -61.3*; FMDV antiviral: -54.5%; MARV entry inh: 3.66µM*; Lassa entry inh: 5.17µM*; Giardia FBPA inh: -2.2%

How did COc1ccc([C@H]2C[C@H](O)[C@@H](n3cc(COC(=O)c4ccccc4)nn3)CN2C(=O)C2CCCCC2)cc1 do in these assays?
HCMV inh: -82.8*; FMDV antiviral: -16.1%; MARV entry inh: inconclusive

Assay outcomes as filed in PubChem.
